Source: PubChem
A selection: hits, their analogues and other compounds. The true share with any hit is near 1.5%.
RAD54 branch – inhibitors of human RAD54 branch migration, primary screen, biochemical, fluorescence, single point. hit rate 0.14% among 360,000. inhibition, % at 10.4 µM. DNA repair and recombination protein RAD54-like (Homo sapiens), Q92698. RAD54 Holliday junction branch migration, FAM/BHQ fluorescence;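 active = mean normalized replicate activity at least 40 and at least half of replicates scoring 40 or more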;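 note: inhibitors cause a drop in the FAM fluorescence signal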
Target sequence (Q92698 whole entry, looked up): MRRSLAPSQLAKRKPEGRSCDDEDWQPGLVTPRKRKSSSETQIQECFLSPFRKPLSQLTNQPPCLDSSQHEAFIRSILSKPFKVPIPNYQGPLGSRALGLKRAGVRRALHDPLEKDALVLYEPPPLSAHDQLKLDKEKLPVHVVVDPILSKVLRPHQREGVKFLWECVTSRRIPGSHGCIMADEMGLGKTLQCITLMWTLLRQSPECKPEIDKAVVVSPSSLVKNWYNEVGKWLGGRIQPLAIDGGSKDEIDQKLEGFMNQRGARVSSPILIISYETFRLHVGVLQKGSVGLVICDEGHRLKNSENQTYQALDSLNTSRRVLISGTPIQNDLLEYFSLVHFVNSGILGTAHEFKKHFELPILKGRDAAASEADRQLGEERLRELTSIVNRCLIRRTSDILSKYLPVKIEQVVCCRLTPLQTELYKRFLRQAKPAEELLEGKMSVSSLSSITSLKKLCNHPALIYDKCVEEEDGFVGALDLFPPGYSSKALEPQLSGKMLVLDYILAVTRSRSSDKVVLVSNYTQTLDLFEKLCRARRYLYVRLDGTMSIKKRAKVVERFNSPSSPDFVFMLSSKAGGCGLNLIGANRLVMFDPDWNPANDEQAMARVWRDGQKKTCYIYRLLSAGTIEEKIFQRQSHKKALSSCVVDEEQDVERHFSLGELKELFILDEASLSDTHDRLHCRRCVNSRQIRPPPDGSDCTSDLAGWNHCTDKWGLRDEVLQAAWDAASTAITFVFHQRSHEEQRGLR
Glyco luc inh – increase of ERlucT glycosylation luciferase signal, primary screen, N-linked glycosylation inhibitor project, D54 ERlucT cells, luminescence, set 2; D54 ERlucT glycosylation luciferase reporter, 24 h; percent of 100 nM tunicamycin response; reporter increase, % at 12.5 µM; hit rate 0.23% among 360,000;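 active = mean luciferase reporter signal, scaled so untreated is 0 and the glycosylation-blocking control 100, at or above a set limit in every replicate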;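 note: luciferase carries N-glycosylation sites so blocking glycosylation raises the light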
miR122 inh – miR-122 Renilla sensor signal increase in Huh7, primary screen, miR-122 inhibitor project, cell-based, single point, plate reader | activation (reporter increase), % at 12.5 µM | hit rate 0.3% among 340,000 | AID 602342, 2012 | Huh7 miR-122 Renilla luciferase sensor, 48 h; neutral wells = 0, positive control = 100;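 active = mean replicate activation score at least 90 and every replicate individually at or above 90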;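 note: higher luciferase means less miR-122 activity so hits act as miR-122 inhibitors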
CendR NRP1 mod – modulators of CendR peptide binding to NRP-1, primary screen, biochemical, fluorescence polarization, uHTS. inhibition, % at 25 µM. AID 602438, 2012. FAM-RPARPAR peptide binding to NRP-1. hit rate 0.85% among 360,000;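 active = inhibition or corrected inhibition above about 18%, plus a signal ratio from 0.5 to 1.5, limit read from the data, passing the limit was not always enough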
DNA FID counter – compounds displacing fluorescent DNA intercalator, primary screen, artefact control for HCV NS3 helicase inhibitor project, biochemical, FID fluorescence; inhibition, % at 7.9 µM; hit rate 0.17% among 290,000; DNA fluorescent intercalator displacement; in the data active = inhibition above about 37%;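 note: higher means more ethidium bromide displaced from hairpin DNA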
RAD52 anneal inh – RAD52 DNA annealing inhibitors, primary screen, biochemical, FRET, single point, set 2 | DNA repair protein RAD52 homolog (Homo sapiens), P43351 | recombinant RAD52 DNA annealing, FRET fluorescence | inhibition, % at 18.7 µM | hit rate 0.46% among 360,000;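 active = every replicate showing at least 50% inhibition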
Each line names hits and unclear results; the compound was inactive in the other large screens.

CCNC(=S)NNC(=O)C1CCCCC1	miR122 inh 140.5 (no result: RAD52 anneal inh)
Cc1ccc(S(=O)(=O)N(C)C[C@@H]2Oc3ccc(NS(=O)(=O)c4ccc(F)cc4)cc3CC(=O)N([C@H](C)CO)C[C@@H]2C)cc1	none (no result: Glyco luc inh, CendR NRP1 mod, DNA FID counter)
CC(Sc1ccc(S(=O)(=O)N2CCCCCC2)cn1)C(N)=O (configuration not stated)	none (no result: DNA FID counter)
COc1ccc(NC(=O)Nc2ccc3c(c2)CC(=O)N([C@@H](C)CO)C[C@@H](C)[C@H](CN(C)S(=O)(=O)c2cn(C)cn2)O3)cc1	none (no result: Glyco luc inh, CendR NRP1 mod, DNA FID counter)
O=C(C1=C[C@@H](c2ccc(Br)cc2)C[C@@H](OCCCCO)O1)N1CCN(Cc2ccc3c(c2)OCO3)CC1	none (no result: miR122 inh)
Cc1cc2cc(CNC(=O)c3ccc(S(=O)(=O)N(C)C)cc3)ccc2n1C	none
Cc1cc(C)c(C)c(S(=O)(=O)Nc2ccc3cn[nH]c3c2)c1C	miR122 inh 157 (no result: DNA FID counter)
COc1ccccc1NC(=O)Cn1nnc(C(=O)NCc2cccs2)c1N	Glyco luc inh 28
Cc1onc(-c2c(Cl)cccc2Cl)c1C(=O)NC1C(=O)N2C1SC(C)(C)C2C(=O)O (configuration not stated)	none
C#CCOCCOCCOCCNc1nc(N2CCN(C(=O)Cn3cc(CCO)nn3)CC2)nc(N2CCN(C(=O)[C@H]([C@@H](C)CC)n3cc(CCCN=C(N)N)nn3)CC2)n1	none (no result: DNA FID counter, RAD52 anneal inh)
C[C@H](CO)N1C[C@H](C)[C@@H](CN(C)C(=O)C2CCCCC2)Oc2ncc(/C=C/c3ccccc3)cc2C1=O	none (no result: Glyco luc inh, CendR NRP1 mod, DNA FID counter)
O=C(c1ccccc1)C1CCN(C(=O)C2CCC(=O)N(Cc3cccc(F)c3)C2)CC1 (configuration not stated)	none
Cc1noc(C)c1S(=O)(=O)N(C)C[C@@H]1OCCCC[C@H](C)Oc2ccc(N(C)C)cc2C(=O)N([C@H](C)CO)C[C@@H]1C	none (no result: Glyco luc inh, CendR NRP1 mod, DNA FID counter)
CNC(=O)Nc1ccccc1C(=O)NCc1ccccc1	CendR NRP1 mod 27.1 (no result: RAD52 anneal inh)
CCOC(=O)c1cccc(N2CC3CNC(=O)C2(C(=O)OC)N3C)c1 (configuration not stated)	CendR NRP1 mod 20.9 (no result: DNA FID counter)
COc1ccc(NC(=O)N[C@@H]2CC[C@H](CCNS(=O)(=O)c3ccccc3F)O[C@@H]2CO)cc1	none (no result: Glyco luc inh, miR122 inh, CendR NRP1 mod, DNA FID counter)
CC(C)NC(=O)Nc1cccc2c1O[C@H](CN(C)C)[C@H](C)CN([C@H](C)CO)C2=O	none (no result: Glyco luc inh, CendR NRP1 mod, DNA FID counter)
CCOCCCNC(=O)C(NC(=O)CNC(C)=O)c1ccc(Cl)cc1 (configuration not stated)	CendR NRP1 mod 24 (no result: RAD52 anneal inh)
C=CCN=C1NN=C(c2ccc3c(c2)OCCO3)CS1	miR122 inh 154
Cc1ccnc(SCc2cn3c(C)cccc3n2)n1	CendR NRP1 mod 20.2 (no result: RAD54 branch, miR122 inh)
O=C(C1CCCC1)N1CC(=O)N2[C@@H](CO)[C@@H](c3ccc(C#CCc4ccccc4)cc3)[C@@H]2C1	none (no result: RAD54 branch, Glyco luc inh, miR122 inh, CendR NRP1 mod, DNA FID counter)
Cc1cc(=O)[nH]c(Nc2ccc(Cl)cc2)n1	CendR NRP1 mod 22
COc1ccc(S(=O)(=O)Nc2cc(Cl)ccc2OC)cc1	miR122 inh 137.5 (no result: RAD52 anneal inh)
Oc1ccccc1-c1ccn[nH]1	CendR NRP1 mod 31.6 (no result: DNA FID counter)
COc1cccc(/C=C/C(=O)OCC(=O)Nc2cc(C(F)(F)F)ccc2Cl)c1	RAD54 branch inconclusive, CendR NRP1 mod 39 (no result: RAD52 anneal inh)
O=C(NO)c1ccc(OC(F)F)cc1	Glyco luc inh 36 (no result: RAD54 branch, miR122 inh)
COc1ccc(OC)c(CNS(=O)(=O)c2cc(-c3cc(C)no3)ccc2OC)c1	none
COc1ccc(-c2oc3ccc(-c4ccc5c(c4)OCO5)cc3c2-c2ccc(OC)nc2)cc1	CendR NRP1 mod 26.6 (no result: DNA FID counter)
